Data from PubChem BioAssay AID540256 (National Center for Advancing Translational Sciences (NCATS), 2011).
The whole screen tested about 300,000 compounds, of which about 3,700 (1.2%) were called active. Roughly 20% stayed inconclusive and do not appear here. The list comes from a sample in which actives are over-represented; it also holds similar structures and randomly drawn compounds. A number with no mark means an inactive call. Calls come from the whole dose curve; tested in HEK293 cells.

Experiment: qHTS for Inhibitors of binding or entry into cells for Lassa Virus; note: nearly all actives have a fitted effect of over 50% in size
Conditions: Lassa virus pseudotype entry inhibition, cell reporter; series mostly up to 37.9 µM; activity change, negative = inhibition: at the top concentration
% is set by controls: 0 for no effect and ±100 for the full control effect; potency is the fitted concentration of half-maximal effect.

Row | Compound | Potency | activity change, negative = inhibition
1 | Cc1ccc(OCc2cc(C(=O)N(C)CCn3ccnc3C)no2)cc1C |  | -3.12%
2 | COc1ccc(CC(=O)NC(C)c2ccc(Cl)c(Cl)c2)cc1S(=O)(=O)N1CCOCC1 (configuration not stated) |  | -29.7%
3 | Cc1cccc(NC(=S)N2CCC(C(=O)c3ccc(F)cc3)CC2)c1 |  | 1.61% [at 46.1 µM]
4 | O=[N+]([O-])c1ccc(N=NNc2ccc([N+](=O)[O-])cc2)cc1 |  | -8.18% [at 46.1 µM]
5 | COc1ccc(N2CCN(C(=O)COC(=O)c3cccc(S(=O)(=O)Nc4ccccc4OC)c3)CC2)cc1 |  | -29.3%
6 | O=C(NCC(c1ccco1)S(=O)(=O)c1cccs1)c1ccc(F)cc1 (configuration not stated) |  | -21.9% [at 46.1 µM]
7 | Cc1ccc(OCC(=O)N/N=C\c2ccco2)c(C)c1 |  | 1.48%
8 | Cc1ccc(NC(=S)NC(=O)c2ccc(-c3ccccc3)cc2)cc1 |  | -8.74%
9 | Cc1noc(NS(=O)(=O)c2ccc(N/C=C/C(=O)c3ccccc3)cc2)c1C |  | 1.23%
10 | CC(=O)c1cc(C#N)c(N2CCCCC2)nc1C |  | 0.572%
11 | Cn1c(C(=O)NCCN2CCc3ccccc3C2)cc2c(=O)[nH]c3ccccc3c21 | 0.92 µM (active) | 
12 | CCOC(=O)c1csc(CCNC(=O)c2oc3c(Cl)cc(C)cc3c2C)n1 |  | 6.59%
13 | NC1=NC(c2ccc([N+](=O)[O-])cc2)N(c2ccc(F)cc2)C(N)=N1 (configuration not stated) |  | 28.8% [at 46.1 µM]
14 | CN1C(c2ccc(F)cc2)=CS/C1=C(/C#N)c1nnc2n1-c1ccccc1SC2 |  | -0.937% [at 46.1 µM]
15 | Cc1ccc(N(CC(=O)NC2CCCCC2)C(=O)CCCC(=O)Nc2ccccn2)c(C)c1 |  | 1.25%
16 | Cn1cc(C2OC(=O)c3ccccc32)c2ccccc21 (configuration not stated) |  | -3.46% [at 46.1 µM]
17 | CSCCC(NC(=O)COc1ccccc1)C(=O)OCc1ccc(Cl)cc1 (configuration not stated) |  | 3.24%
18 | CCOc1cc2ccccc2cc1C(=O)Nc1ccccn1 |  | 12% [at 46.1 µM]
19 | Cc1ccc(S(=O)(=O)N2CCCCC2)cc1C(=O)N(C)CC(=O)Nc1cccc(F)c1 |  | -0.12%
20 | CC(=O)c1ccc(OC(NC(=O)Cc2ccccc2)C(Cl)(Cl)Cl)cc1 (configuration not stated) |  | -2.01%
21 | Fc1ccc(-n2ncc3c(Nc4ccc(Oc5ccccc5)cc4)ncnc32)cc1 |  | 27% [at 46.1 µM]
22 | C=CCn1cc(C(=O)NCc2ccc(Cl)cc2)c(=O)c2cc(S(=O)(=O)N(CC)CC)ccc21 | 0.398 µM (active) | 
23 | O=C(Nc1ccccc1)c1ccc2c(c1)OCCCO2 | 3.16 µM (active) | 
24 | Nc1ncnc2c1cnn2C1CC(O)C(CO)O1 (configuration not stated) |  | -5.6% [at 46.1 µM]
25 | CCC(=O)/C(=C(/O)c1ccccc1)c1nc2ccccc2[nH]1 |  | -7.18% [at 46.1 µM]
26 | CCCOc1ccc(C(=O)C(CCC(CNCC)C(=O)c2ccc(OCCC)cc2)CNCC)cc1 (configuration not stated) | 13 µM (active) | 

Row | Compound | Potency | activity change, negative = inhibition
27 | COc1ccc(CCNCc2c(-c3ccccc3)n(C)c3ccccc23)cc1 | 8.91 µM (active) | 
28 | COc1ccccc1CNC(=O)C(=O)NCC(c1ccco1)S(=O)(=O)c1ccc(F)cc1 (configuration not stated) |  | -17.7% [at 46.1 µM]
29 | CC(=O)Nc1ccn(Cc2c(F)cccc2Cl)n1 |  | 23.3%
30 | CC(=O)OC1C2(CC3N4C(=O)C5(CO)SSC4(CC31O)C(=O)N5C)OC(C)C(C)(C)C2=O (configuration not stated) | 1.58 µM (active) | 
31 | CC(=O)/C(=N\Nc1ccc(Cl)cc1Cl)Sc1cccc2cccnc12 | 11.2 µM (active) | 
32 | CCOC(=O)c1c(NC(=O)c2ccc(S(=O)(=O)N(CC)CC)cc2)sc2c1CCCCC2 |  | 4.06% [at 46.1 µM]
33 | O=C(CN1C(=O)c2ccccc2S1(=O)=O)N1CCc2ccccc21 | 0.259 µM (active) | 
34 | CC(C)(C)NCC(O)COc1cccc2[nH]c(=O)[nH]c12 (configuration not stated) |  | -18.2%
35 | CC(C)c1ccc(C=NNc2ccc([N+](=O)[O-])cn2)cc1 |  | -28.7% [at 46.1 µM]
36 | O=[N+]([O-])c1ccc(C=NN=Cc2ccc([N+](=O)[O-])cc2)cc1 |  | 11.1% [at 46.1 µM]
37 | CCN1CCN(C(=O)c2ccccc2N(C)S(=O)(=O)c2ccc(C)cc2)CC1 |  | -16.6%
38 | CC(=O)NC1(c2ccc(F)cc2)CCN(C(=O)c2c(F)cccc2F)CC1 |  | -8.6%
39 | Cc1oc2ncnc(N3CCCCC3)c2c1C(=O)N1CCN(c2cccc(Cl)c2)CC1 |  | -17.4% [at 46.1 µM]
40 | CCOC(=O)Nc1ccc(NC(=O)OCC)cc1 |  | -15.4%
41 | Cc1ccc(-n2cnc3cc(C(=O)NCCC4=CCCCC4)ccc32)cc1Cl |  | 12.8% [at 46.1 µM]
42 | Cc1nnc(SCC(=O)NCc2ccccc2)s1 |  | -1.56%
43 | COC(=O)c1ccc(C(=O)OC)c(NC(=S)N2CCN(c3ccc(F)cc3)CC2)c1 |  | 0.467%
44 | C=C(C)COc1ccc(-c2n[nH]c(C)c2-c2ccccc2)c(O)c1 | 1.78 µM (active) | 
45 | O=C(c1ccc(Cl)c(S(=O)(=O)N2CCCCC2)c1)N1CCCCCC1 |  | 2.43%
46 | N#C/C(=C\c1ccc(O)c(O)c1)C(=O)NCc1ccccc1 |  | 1.83%
47 | Cc1ccc(C(CC(=O)O)NC(=O)c2ccc(S(=O)(=O)N3CCCC3)cc2)cc1 (configuration not stated) |  | 10.2%
48 | OC(COc1ccc2ccccc2c1)Cn1cncn1 (configuration not stated) |  | 0%
49 | CC(C)c1ccc(NC(=O)c2ccc(Cn3nc(N4CCN(c5ccccc5)CC4)ccc3=O)o2)cc1 |  | 16.8% [at 46.1 µM]
50 | Cc1cccc(C(=O)N[C@H](C(=O)NCc2cccs2)C(C)C)c1 |  | 0.171%
51 | O=C1c2ccccc2C2=Nc3ccccc3SC(c3ccccc3F)C12 (configuration not stated) | 20.6 µM (active) | 
52 | COC(=O)CN(C(=S)Nc1ccc(Cl)cc1)C1CC(=O)N(c2ccc(OC)cc2)C1=O (configuration not stated) |  | -18%
